The values below come from the supplement of paper PMC8728848.

Experiment in all cases: glycan array binding signal (z-score within array); higher = stronger binding
Conditions in all cases: glycan notation: IUPAC condensed, linker removed

The target in experiment [1] is Gal(b1-4)GlcNAc(b1-3)Gal(b1-4)GlcNAc(b1-3)Gal(b1-4)GlcNAc(b1-3)Gal(b1-4)GlcNAc(b1-3)Gal(b1-4)GlcNAc(b1-3)Gal(b1-4)GlcNAc(b1-2)Man(a1-3)[Gal(b1-4)GlcNAc(b1-3)Gal(b1-4)GlcNAc(b1-3)Gal(b1-4)GlcNAc(b1-3)Gal(b1-4)GlcNAc(b1-3)Gal(b1-4)GlcNAc(b1-3)Gal(b1-4)GlcNAc(b1-2)Man(a1-6)]Man(b1-4)GlcNAc(b1-4)GlcNAc. The essentials:
(§1)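 The binding signal is a Z-score computed within each array and averaged over linkers. Arrays of the same protein sequence at different concentrations or buffers were also averaged together. Data originate from 3228 arrays in the Consortium for Functional Glycomics database, kept only where the protein sequence was available.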

Experiment [2] addresses Gal(b1-6)Gal. The essentials: as §1
The target in experiment [3] is Gal3S(b1-3)GlcNAc. The essentials:
as §1

The target of experiment [4] is Gal3S(b1-4)[Fuc(a1-3)]GlcNAc6S. The method in brief: as §1
Experiment [5] has as its target Gal6S(b1-3)GlcNAc. The method in brief: as §1
The target of experiment [6] is Gal6S(b1-4)Glc6S. The essentials: as §1
Experiment [7] concerns the target GlcNAc(a1-3)Gal(b1-4)GlcNAc. The method in brief: as §1
The target of experiment [8] is GlcNAc(b1-2)Gal(b1-3)GalNAc. The essentials:
as §1

In experiment [9] the target is GlcNAc(b1-2)Man(a1-3)[GlcNAc(b1-4)][GlcNAc(b1-2)Man(a1-6)]Man(b1-4)GlcNAc(b1-4)GlcNAc. The essentials:
as §1

Experiment [10] concerns the target GlcNAc(b1-3)Gal. The method in brief:
as §1

Experiment [11] has as its target GlcNAc(b1-4)GlcNAc(b1-4)GlcNAc(b1-4)GlcNAc(b1-4)GlcNAc. The method in brief:
as §1

Experiment [12] concerns the target Man(a1-2)Man(a1-6)[Man(a1-3)]Man(a1-6)[Man(a1-2)Man(a1-2)Man(a1-3)]Man(b1-4)GlcNAc(b1-4)GlcNAc. The essentials: as §1
Experiment [13] concerns the target Man(a1-3)[Man(a1-6)]Man(a1-6)[Man(a1-3)]Man(b1-4)GlcNAc(b1-4)GlcNAc. The essentials: as §1
In experiment [14] the target is Neu5Ac(a2-3)Gal(b1-3)GalNAc6S. The method in brief: as §1
Experiment [15] addresses Neu5Ac(a2-3)Gal(b1-3)GlcNAc(b1-3)Gal(b1-3)GlcNAc. The method in brief:
as §1

In experiment [16] the target is Neu5Ac(a2-3)Gal(b1-3)[Neu5Ac(a2-6)]GalNAc. The essentials:
as §1

For experiment [17], the target named is Neu5Ac(a2-3)Gal(b1-4)GlcNAc(b1-6)[Neu5Ac(a2-3)Gal(b1-3)]GalNAc. The essentials: as §1
Experiment [18] addresses Neu5Ac(a2-3)Gal(b1-4)[Fuc(a1-3)]GlcNAc(b1-3)Gal. The essentials:
as §1

Experiment [19] deals with Neu5Ac(a2-6)Gal(b1-4)GlcNAc(b1-2)[Neu5Ac(a2-6)Gal(b1-4)GlcNAc(b1-6)]Man(a1-6)[Neu5Ac(a2-6)Gal(b1-4)GlcNAc(b1-2)Man(a1-3)][GlcNAc(b1-4)]Man(b1-4)GlcNAc(b1-4)GlcNAc. The method in brief: as §1
Experiment [20] has as its target Neu5Ac(a2-6)Gal(b1-4)GlcNAc(b1-3)Gal(b1-4)GlcNAc(b1-3)[Neu5Ac(a2-6)Gal(b1-4)GlcNAc(b1-3)Gal(b1-4)GlcNAc(b1-6)]GalNAc. The essentials: as §1
In experiment [21] the target is Neu5Ac(a2-6)GlcNAc(b1-4)GlcNAc. The method in brief:
as §1

The target of experiment [22] is Neu5Ac(a2-8)Neu5Ac(a2-3)[GalNAc(b1-4)]Gal(b1-4)Glc. The essentials: as §1

Shown is part of a subset that was picked to be rich in the strongest signals.

B1: rCnSL-A (Clitocybe nebularis) (protein)
chain: VNPNLPGPNDVFVGFRGTNNIVGAIYEKDGIKDTPLNNGADAEMGPGSYITDGLFTARIFASGSAGNNPGTTATVCKIYASGVQWRGAPKGYIPVAYFGNGPTAEQRRQTYLRTLGLPGTAIRFGNLNTNPGQGPTAPRQMVVPPGPLRSLLKASCFPAADTRLPQTLHYFEKRVDWNIITAADSQTWGH
In the case of B1, the “glycan array binding signal (z-score)” value in [1] was 7.72; in [2] it was -0.201; in experiment [3] it was -0.252; in experiment [4], -0.25; in experiment [5], -0.309; in experiment [6], -0.241. Further, the “glycan array binding signal (z-score)” value is -0.253 in experiment [7]; -0.27 in experiment [8]; -0.223 in experiment [9]; -0.22 in experiment [10]; -0.217 in [11]; -0.138 in [12]. The “glycan array binding signal (z-score)” value in experiment [13] is -0.237; in [14], -0.234; in experiment [15], -0.25; in [16], -0.305; in [17] it was -0.165; in [18], -0.229. Besides, the “glycan array binding signal (z-score)” value in [19] was -0.269; in experiment [20], 0.406; in experiment [21], -0.287; in experiment [22], -0.246.
